The source of these data is PubChem BioAssay AID2069 (Sanford-Burnham Center for Chemical Genomics, 2009).

Out of some 1,200 compounds screened, about 210 (18%) were called active. Not all results are given here. Values without a mark were called inactive. No stated cut-off is given here; in the data, active means inhibition above about 30%; inactive means the rest.

The nature of this assay: HTRF signal interference by compounds, confirmation, artefact control for SUMOylation inhibitor project, biochemical, uHTS (AID 2069). To be noted: HTRF interference counterscreen, fluorescence, at 35 µM, stronger effect = higher value. For orientation: In TR-FRET formats the signal depends on donor and acceptor labels being close together.
A word on the inhibition: it is the relative decrease from the control value, in per cent. As to `Cc1cc(Br)ccc1-n1[nH]c(C)c(C=Nc2cccc3nsnc23)c1=O`, the inhibition was 14.9%.
As for `COC(=O)c1c(NC(=O)COC(=O)c2ccc(NC(=O)CC#N)cc2)sc2c1CCCCC2`, the figure is 4.25%; as for `O=C(NCc1ccccc1)Nc1cccn(Cc2ccccc2)c1=O`, -6.8%; as for `O=C(c1ccc2c(c1)[nH]c(=S)n1c3ccccc3nc21)N1CCN(c2ncccn2)CC1`, 11.9%.
As for `CN(NC(=O)c1ccc(Cl)cc1)c1ncc(C(F)(F)F)cc1Cl`, the figure is 4.95%.
As for `O=C(O)c1cccc(Cn2c(Cl)c(/C=N/NC(=O)c3cc4ccccc4cc3O)sc2=O)c1`, the figure is -2%; as for `COc1cc(OC)c2c(O)c3c(c(-c4c5c(c(O)c6c(OC)cc(OC)cc46)CO[C@@H](C)[C@H]5O)c2c1)[C@H](O)[C@H](C)OC3`, 11%; as for `Cc1cccn2c(=O)c3cc(C#N)c(=NC(=O)c4ccco4)n(Cc4ccco4)c3nc12`, 23.1%.
Turning to `COc1ccc(CNC(=O)c2c(N)n(CCCN3CCOCC3)c3nc4ccccc4nc23)cc1`, the inhibition was 17.5%.
For `N=C1S/C(=C\c2ccco2)C(=O)N1c1ccc2c(c1)OCO2`, the inhibition was 12.6%.
As for `COCCn1c(N)c(C(=O)NCc2cccs2)c2nc3ccccc3nc21`, the figure is 28.6%; as for `Cc1nnc(N/N=C\c2ccc(-c3ccccc3[N+](=O)[O-])o2)n1N`, 16%.
Under `CC(C)=CCC1=C(OCC(=O)O)C(=O)c2ccccc2C1=O` stands -6.2%; under `CCOC(=O)c1c(C)oc2c1c(C=NCCO)c(O)c1ccccc12`, 5.4%.
As for `CCOc1ccc(NC(=S)Nc2cccc3ccccc23)cc1`, the figure is -13.5%; as for `O=C(NC1(O)C(=O)c2ccccc2C1=O)c1ccccc1`, 57.5% (active); as for `COc1ccccc1NC(=O)c1sc2nc(-c3ccco3)ccc2c1N`, 26.8%.
Turning to `NC(=O)N/N=C/c1ccc2cccc(OCc3ccccc3)c2n1`, the inhibition was 68.3% (active).
Under `S=c1[nH]nc(-c2cc(-c3ccco3)[nH]n2)n1-c1ccccc1Cl` stands 0.75%.
As for `Cc1cccc2c(N=Nc3ccc(S(=O)(=O)Nc4cccc(Cl)c4)cc3[N+](=O)[O-])c(O)[nH]c12`, the figure is -2.75%.
As for `Cc1ccc2nsnc2c1NC(=O)c1ccc(-c2cc(Cl)ccc2Cl)o1`, the figure is 20.6%.
Turning to `Cc1ccc(NC(=S)Nc2cccc3ccccc23)cc1F`, the inhibition was -5.85%.
Under `Cc1c2c(=O)n(-c3nc4ccccc4s3)nc-2cc(O)n1Cc1ccccc1` stands -12.7%; under `Cc1ccc(N/N=C2\CC(=O)c3ccccc32)cc1Cl`, -12%.
Under `O=C1NC(=Nc2ccc(O)cc2)S/C1=C\C=C\c1ccco1` stands 8.5%; under `CC(C)c1ccc(NC(=O)C[n+]2ccn(C3=C([O-])c4ccccc4C3=O)c2)cc1`, -10.2%; under `N#Cc1c(-c2cccc(Br)c2)cc(-c2ccco2)[nH]c1=O`, 31.6% (active).
